# Experiments:
# Experiment in all cases: DAPPL (digital affinity profiling via proximity ligation, sequencing); 10 mM Tris-HCl pH 7.5, 50 mM NaCl, 1 mM DTT, 4% glycerol, room temperature, 30 min; GST-TFs on glutathione beads, 16-mer random dsDNA library, 0.1% formaldehyde crosslink after washing; high values mean tight binding
# Conditions in all cases: protein: recombinant; tags: N-terminal GST; dsDNA, one strand shown
# [1] = molecular target: T1, FLI1 (Homo sapiens, UniProt Q01543 1-452)
# T1 sequence: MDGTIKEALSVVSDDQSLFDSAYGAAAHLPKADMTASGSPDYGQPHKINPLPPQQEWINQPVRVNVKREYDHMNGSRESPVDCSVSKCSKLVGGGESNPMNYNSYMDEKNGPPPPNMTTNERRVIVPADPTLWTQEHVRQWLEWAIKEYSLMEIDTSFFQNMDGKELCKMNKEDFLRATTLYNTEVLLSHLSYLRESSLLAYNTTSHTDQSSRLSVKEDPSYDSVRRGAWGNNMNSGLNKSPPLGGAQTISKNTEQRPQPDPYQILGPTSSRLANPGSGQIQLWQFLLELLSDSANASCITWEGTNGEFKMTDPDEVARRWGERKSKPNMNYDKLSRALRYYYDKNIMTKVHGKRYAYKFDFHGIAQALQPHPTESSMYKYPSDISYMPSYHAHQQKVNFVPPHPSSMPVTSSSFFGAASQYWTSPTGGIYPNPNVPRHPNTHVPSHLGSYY
# Method in brief: (§1)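 Human transcription factors were made in yeast as GST fusions, captured on glutathione beads and barcoded with DNA. With a tag-only sample included, the pool was incubated with 200 nmole of a random double-stranded 16-mer DNA library in Tris/NaCl/DTT/glycerol buffer at room temperature for 30 min, then crosslinked with 0.1% formaldehyde after washing, ligated by proximity, amplified and sequenced. For binding signal, each hexamer's read frequency for a factor is divided by its frequency for the tag-only sample.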
# [2] = molecular target: T2, ELK1 (Homo sapiens, UniProt P19419 1-428)
# T2 sequence: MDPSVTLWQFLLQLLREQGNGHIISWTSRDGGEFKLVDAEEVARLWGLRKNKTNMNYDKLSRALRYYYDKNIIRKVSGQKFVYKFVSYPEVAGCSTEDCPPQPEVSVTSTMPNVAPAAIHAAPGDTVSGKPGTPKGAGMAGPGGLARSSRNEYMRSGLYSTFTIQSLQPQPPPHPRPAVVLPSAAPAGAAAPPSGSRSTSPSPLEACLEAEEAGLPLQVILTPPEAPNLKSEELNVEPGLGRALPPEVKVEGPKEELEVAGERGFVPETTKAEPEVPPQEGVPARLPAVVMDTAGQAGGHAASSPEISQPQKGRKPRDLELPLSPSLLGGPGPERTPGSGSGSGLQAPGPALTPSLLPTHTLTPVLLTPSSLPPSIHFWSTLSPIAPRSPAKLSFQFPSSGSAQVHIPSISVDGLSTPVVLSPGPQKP
# Method in brief: as §1
# [3] = molecular target: T3, GABPA (Homo sapiens, UniProt Q06546 1-454)
# T3 sequence: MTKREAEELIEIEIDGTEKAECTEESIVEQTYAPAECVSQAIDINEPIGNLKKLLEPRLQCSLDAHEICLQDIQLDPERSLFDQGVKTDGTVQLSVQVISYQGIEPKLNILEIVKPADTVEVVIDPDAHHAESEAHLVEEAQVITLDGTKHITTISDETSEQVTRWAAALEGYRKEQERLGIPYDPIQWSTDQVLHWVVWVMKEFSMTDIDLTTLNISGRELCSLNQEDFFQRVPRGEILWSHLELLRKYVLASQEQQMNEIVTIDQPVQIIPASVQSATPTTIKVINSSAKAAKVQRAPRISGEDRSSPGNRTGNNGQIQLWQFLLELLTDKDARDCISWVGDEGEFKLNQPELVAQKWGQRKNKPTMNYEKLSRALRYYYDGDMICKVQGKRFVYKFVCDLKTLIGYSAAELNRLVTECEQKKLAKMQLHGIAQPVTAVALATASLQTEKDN
# Method in brief: as §1
# [4] = molecular target: T4, ERG (Homo sapiens, UniProt P11308 1-479)
# T4 sequence: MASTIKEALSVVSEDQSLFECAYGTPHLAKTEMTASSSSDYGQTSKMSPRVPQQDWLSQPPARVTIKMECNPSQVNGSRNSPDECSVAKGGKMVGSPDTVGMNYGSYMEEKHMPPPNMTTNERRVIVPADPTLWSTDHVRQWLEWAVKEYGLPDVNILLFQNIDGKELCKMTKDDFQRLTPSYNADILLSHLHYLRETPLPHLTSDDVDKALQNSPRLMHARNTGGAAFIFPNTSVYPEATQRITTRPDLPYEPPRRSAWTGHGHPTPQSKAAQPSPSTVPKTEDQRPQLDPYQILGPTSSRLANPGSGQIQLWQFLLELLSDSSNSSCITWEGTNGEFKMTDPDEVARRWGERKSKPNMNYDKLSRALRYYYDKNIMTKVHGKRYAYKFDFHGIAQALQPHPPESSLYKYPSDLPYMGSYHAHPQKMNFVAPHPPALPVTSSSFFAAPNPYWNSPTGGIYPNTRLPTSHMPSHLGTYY
# Method in brief: as §1
# [5] = molecular target: ELF1 (Homo sapiens, UniProt P32519 1-619)
# Chain of ELF1 (P32519 whole entry): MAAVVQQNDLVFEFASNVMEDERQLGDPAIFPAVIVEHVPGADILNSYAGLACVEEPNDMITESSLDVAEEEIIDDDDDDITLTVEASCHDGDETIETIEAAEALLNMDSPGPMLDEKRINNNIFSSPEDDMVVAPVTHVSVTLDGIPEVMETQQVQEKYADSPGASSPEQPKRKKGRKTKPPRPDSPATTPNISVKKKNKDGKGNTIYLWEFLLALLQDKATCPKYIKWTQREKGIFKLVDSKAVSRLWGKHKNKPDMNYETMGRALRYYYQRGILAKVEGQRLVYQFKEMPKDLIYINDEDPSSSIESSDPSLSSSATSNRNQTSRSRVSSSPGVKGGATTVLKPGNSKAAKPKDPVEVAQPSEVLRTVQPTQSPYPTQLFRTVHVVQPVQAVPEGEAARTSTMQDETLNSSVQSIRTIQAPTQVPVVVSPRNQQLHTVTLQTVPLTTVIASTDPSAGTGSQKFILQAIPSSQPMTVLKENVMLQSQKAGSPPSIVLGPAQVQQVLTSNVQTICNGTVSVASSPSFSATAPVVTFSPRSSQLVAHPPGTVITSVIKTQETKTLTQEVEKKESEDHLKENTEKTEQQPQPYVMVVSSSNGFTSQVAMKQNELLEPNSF
# Method in brief: as §1
# [6] = molecular target: T5, EHF (Homo sapiens, UniProt Q9NZC4 1-300)
# T5 sequence: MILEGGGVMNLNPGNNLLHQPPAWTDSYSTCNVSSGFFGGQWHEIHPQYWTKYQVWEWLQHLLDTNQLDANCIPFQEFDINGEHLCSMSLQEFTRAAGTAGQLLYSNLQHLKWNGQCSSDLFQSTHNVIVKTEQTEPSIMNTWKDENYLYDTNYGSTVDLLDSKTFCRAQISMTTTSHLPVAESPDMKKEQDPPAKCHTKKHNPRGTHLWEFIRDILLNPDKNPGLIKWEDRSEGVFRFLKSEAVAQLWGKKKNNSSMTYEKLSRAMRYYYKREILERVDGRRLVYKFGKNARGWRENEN
# Method in brief: as §1
# [7] = molecular target: SPI1 (Homo sapiens, UniProt P17947 1-270)
# Method in brief: as §1
# [8] = molecular target: SPIB (Homo sapiens, UniProt Q01892 1-262)
# Chain of SPIB (Q01892 whole entry): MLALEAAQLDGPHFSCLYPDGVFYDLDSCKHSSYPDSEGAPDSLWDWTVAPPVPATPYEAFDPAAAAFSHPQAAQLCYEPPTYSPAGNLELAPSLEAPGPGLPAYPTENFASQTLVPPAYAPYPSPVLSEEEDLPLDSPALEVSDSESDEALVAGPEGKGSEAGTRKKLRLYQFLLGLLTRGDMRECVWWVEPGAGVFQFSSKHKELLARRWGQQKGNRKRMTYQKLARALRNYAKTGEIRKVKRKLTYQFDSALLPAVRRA
# Method in brief: as §1
# [9] = molecular target: T6, ELK3 (Homo sapiens, UniProt P41970 1-407)
# T6 sequence: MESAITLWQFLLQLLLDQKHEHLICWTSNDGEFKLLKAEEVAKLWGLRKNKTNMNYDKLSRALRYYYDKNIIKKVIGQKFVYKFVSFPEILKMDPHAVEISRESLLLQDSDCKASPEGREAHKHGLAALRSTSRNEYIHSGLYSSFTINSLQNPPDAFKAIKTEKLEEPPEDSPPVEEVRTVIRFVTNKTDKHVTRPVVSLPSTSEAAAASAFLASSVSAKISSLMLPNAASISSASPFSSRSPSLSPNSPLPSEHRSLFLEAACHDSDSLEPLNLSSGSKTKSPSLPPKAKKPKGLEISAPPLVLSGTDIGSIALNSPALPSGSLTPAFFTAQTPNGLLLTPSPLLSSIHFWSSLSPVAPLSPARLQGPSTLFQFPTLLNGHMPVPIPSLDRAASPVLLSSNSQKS
# Method in brief: as §1
# [10] = molecular target: T7, FEV (Homo sapiens, UniProt Q99581 1-238)
# T7 sequence: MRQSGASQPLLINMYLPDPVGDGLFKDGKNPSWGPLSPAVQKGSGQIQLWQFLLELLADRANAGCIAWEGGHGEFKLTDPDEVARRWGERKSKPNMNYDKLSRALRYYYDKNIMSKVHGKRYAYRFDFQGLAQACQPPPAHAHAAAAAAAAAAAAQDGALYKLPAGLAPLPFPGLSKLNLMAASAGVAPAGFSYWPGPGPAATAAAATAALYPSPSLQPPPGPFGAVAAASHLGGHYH
# Method in brief: as §1
# [11] = molecular target: ETV5 (Homo sapiens, UniProt P41161 1-510)
# Chain of ETV5 (P41161 whole entry): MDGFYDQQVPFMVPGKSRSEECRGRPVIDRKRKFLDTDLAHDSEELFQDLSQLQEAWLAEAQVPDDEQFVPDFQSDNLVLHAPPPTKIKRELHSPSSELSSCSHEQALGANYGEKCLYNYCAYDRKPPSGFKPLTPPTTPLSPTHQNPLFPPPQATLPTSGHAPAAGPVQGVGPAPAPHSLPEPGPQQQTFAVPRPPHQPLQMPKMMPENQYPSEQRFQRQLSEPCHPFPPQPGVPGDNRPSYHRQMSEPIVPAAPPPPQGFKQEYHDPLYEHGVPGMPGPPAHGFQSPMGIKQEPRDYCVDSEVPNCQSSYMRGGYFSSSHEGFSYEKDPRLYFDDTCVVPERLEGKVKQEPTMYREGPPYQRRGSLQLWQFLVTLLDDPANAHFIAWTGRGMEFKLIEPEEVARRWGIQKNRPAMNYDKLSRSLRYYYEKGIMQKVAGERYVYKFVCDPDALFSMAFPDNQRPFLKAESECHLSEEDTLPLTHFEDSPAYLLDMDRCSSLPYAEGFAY
# Method in brief: as §1
# [12] = molecular target: T8, SPIC (Homo sapiens, UniProt Q8N5J4 1-248)
# T8 sequence: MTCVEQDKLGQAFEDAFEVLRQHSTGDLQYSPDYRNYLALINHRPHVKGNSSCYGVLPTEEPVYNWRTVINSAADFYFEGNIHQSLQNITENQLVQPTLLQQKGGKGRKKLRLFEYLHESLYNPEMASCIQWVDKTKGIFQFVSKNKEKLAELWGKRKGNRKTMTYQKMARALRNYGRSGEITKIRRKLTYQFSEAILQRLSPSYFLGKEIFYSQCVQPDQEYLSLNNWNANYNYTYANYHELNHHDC
# Method in brief: as §1
# [13] = molecular target: ELF4 (Homo sapiens, UniProt Q99607 1-663)
# Chain of ELF4 (Q99607 whole entry): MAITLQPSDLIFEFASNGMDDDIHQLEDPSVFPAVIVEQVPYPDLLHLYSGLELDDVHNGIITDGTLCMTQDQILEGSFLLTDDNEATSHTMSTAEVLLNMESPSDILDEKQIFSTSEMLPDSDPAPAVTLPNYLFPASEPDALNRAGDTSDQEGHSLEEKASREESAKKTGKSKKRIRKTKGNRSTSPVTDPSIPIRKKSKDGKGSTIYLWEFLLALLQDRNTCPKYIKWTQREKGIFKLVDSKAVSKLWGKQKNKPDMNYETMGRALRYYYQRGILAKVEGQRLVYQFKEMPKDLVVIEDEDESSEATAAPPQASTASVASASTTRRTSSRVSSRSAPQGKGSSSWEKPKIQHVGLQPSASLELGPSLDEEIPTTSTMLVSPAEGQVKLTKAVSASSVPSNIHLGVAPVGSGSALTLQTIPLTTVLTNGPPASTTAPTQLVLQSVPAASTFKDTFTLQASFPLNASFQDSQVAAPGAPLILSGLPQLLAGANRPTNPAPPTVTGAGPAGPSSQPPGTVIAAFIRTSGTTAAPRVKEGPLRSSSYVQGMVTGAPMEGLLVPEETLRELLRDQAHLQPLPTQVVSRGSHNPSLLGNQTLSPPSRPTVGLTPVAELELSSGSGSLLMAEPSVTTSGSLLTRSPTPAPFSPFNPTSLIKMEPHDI
# Method in brief: as §1
# [14] = molecular target: T9, ELK4 (Homo sapiens, UniProt P28324-2 1-405)
# T9 sequence: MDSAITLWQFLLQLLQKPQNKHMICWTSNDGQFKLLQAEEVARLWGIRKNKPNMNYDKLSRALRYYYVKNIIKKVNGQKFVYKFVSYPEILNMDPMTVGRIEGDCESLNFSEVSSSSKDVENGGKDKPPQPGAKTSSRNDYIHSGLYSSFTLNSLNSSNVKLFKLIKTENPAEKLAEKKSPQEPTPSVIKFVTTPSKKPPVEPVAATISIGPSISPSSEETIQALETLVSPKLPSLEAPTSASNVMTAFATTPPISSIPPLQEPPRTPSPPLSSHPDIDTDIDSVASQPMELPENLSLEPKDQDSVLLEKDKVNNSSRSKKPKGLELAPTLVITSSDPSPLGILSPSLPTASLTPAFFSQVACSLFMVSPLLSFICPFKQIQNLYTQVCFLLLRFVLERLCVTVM
# Method in brief: as §1
# [15] = molecular target: T10, ETV2 (Homo sapiens, UniProt O00321 1-342)
# T10 sequence: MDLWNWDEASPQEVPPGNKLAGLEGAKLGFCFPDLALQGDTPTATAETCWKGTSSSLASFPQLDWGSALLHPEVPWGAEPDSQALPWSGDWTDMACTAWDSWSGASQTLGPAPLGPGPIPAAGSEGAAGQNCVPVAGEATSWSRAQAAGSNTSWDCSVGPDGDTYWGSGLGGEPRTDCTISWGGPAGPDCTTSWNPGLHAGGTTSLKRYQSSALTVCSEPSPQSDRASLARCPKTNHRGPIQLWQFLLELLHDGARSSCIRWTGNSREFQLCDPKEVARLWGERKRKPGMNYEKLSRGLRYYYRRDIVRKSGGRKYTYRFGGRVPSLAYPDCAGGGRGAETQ
# Method in brief: as §1
# [16] = molecular target: T11, ELF3 (Homo sapiens, UniProt P78545 1-371)
# T11 sequence: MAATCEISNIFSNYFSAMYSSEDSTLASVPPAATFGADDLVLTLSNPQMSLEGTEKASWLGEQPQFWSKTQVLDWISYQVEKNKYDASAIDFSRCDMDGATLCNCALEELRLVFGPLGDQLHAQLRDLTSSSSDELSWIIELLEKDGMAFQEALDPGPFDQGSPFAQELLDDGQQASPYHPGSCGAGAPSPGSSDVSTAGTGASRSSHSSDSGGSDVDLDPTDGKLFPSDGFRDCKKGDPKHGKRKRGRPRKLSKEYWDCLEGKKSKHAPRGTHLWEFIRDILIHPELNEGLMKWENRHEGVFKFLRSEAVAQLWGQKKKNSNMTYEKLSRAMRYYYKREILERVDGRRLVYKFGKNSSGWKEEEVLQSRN
# Method in brief: as §1
# [17] = molecular target: CRX (Homo sapiens, UniProt O43186 1-299)
# Chain of CRX (O43186 whole entry): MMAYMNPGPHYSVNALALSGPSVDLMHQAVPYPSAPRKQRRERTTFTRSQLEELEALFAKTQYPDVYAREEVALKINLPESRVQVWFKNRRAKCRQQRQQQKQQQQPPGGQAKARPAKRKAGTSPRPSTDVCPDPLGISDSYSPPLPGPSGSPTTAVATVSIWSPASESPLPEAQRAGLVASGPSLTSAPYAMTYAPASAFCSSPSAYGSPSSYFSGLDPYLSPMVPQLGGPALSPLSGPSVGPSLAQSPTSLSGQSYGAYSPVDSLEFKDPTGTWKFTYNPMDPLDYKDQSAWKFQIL
# Method in brief: as §1
# [18] = molecular target: ETV1 (Homo sapiens, UniProt P50549 1-477)
# Chain of ETV1 (P50549 whole entry): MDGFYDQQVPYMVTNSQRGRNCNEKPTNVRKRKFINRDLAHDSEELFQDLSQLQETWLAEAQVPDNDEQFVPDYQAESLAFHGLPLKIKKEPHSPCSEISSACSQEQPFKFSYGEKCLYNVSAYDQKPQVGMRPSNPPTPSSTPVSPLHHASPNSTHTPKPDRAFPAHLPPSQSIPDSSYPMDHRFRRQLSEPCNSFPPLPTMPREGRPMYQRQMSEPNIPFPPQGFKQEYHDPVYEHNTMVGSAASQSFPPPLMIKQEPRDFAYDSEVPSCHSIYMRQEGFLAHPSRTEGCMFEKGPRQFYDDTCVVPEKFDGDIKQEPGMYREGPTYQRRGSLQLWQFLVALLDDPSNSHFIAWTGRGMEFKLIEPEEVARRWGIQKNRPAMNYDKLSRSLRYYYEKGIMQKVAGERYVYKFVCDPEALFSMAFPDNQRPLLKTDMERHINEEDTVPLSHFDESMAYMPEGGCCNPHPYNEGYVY
# Method in brief: as §1
sequence,measurement,setting,value
AAAGGG,binding signal,[1],"1.21 fold enrichment (6-mer frequency, TF over GST control)"
same,binding signal,[2],"1.11 fold enrichment (6-mer frequency, TF over GST control)"
same,binding signal,[3],"1.22 fold enrichment (6-mer frequency, TF over GST control)"
same,binding signal,[4],"1.12 fold enrichment (6-mer frequency, TF over GST control)"
same,binding signal,[5],"1.09 fold enrichment (6-mer frequency, TF over GST control)"
same,binding signal,[6],"1.2 fold enrichment (6-mer frequency, TF over GST control)"
same,binding signal,[7],"1.68 fold enrichment (6-mer frequency, TF over GST control)"
same,binding signal,[8],"1.19 fold enrichment (6-mer frequency, TF over GST control)"
same,binding signal,[9],"1.1 fold enrichment (6-mer frequency, TF over GST control)"
same,binding signal,[10],"1.11 fold enrichment (6-mer frequency, TF over GST control)"
same,binding signal,[11],"1.21 fold enrichment (6-mer frequency, TF over GST control)"
same,binding signal,[12],"1.22 fold enrichment (6-mer frequency, TF over GST control)"
same,binding signal,[13],"1.19 fold enrichment (6-mer frequency, TF over GST control)"
same,binding signal,[14],"1.1 fold enrichment (6-mer frequency, TF over GST control)"
same,binding signal,[15],"1.05 fold enrichment (6-mer frequency, TF over GST control)"
same,binding signal,[16],"1.25 fold enrichment (6-mer frequency, TF over GST control)"
same,binding signal,[17],"1.08 fold enrichment (6-mer frequency, TF over GST control)"
same,binding signal,[18],"1.26 fold enrichment (6-mer frequency, TF over GST control)"
